Here are results for 94 compounds from PubChem BioAssay AID1508602 (The Scripps Research Institute Molecular Screening Center, 2020).

Several values for one entry are separate records, joined by “and”; a condition that tells them apart may be missing. Identical values can stand only once. About 6,800 (1%) of roughly 650,000 compounds were called active. The sample as a whole holds a higher share of actives than the screen did. Values without a mark were called inactive. No stated cut-off is given here; in the data, active means activation above about 4.9%; inactive means the rest.

The target in the experiment is G-protein coupled receptor 151 (Homo sapiens) (UniProt Q8TDV0). Put plainly: activates the human receptor GPR151, primary screen, cell-based, PathHunter beta-arrestin, luminescence (AID 1508602).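 Further: 0% = median of compound wells and 100% = cells with positive control.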 The conditions noted are these: PathHunter beta-arrestin GPR151 cells, at 11.2 µM, active compounds read high.
Chain of G-protein coupled receptor 151 (Homo sapiens) (Q8TDV0 whole entry, looked up): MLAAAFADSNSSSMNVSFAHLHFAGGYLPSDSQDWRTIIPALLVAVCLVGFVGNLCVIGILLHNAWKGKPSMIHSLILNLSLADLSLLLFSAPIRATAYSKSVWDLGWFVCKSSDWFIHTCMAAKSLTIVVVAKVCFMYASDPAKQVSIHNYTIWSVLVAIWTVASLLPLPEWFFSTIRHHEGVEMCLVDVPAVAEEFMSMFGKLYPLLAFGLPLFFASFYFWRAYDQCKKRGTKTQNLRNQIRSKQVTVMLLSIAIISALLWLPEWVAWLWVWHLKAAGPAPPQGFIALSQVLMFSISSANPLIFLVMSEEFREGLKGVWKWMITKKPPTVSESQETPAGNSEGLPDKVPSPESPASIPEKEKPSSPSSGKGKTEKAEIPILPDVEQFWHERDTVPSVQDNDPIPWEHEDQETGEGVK
With `COC(=O)c1cc(CNC(=O)c2cc3ncccn3n2)cc(NC(=O)Cc2ccsc2)c1`, the activation was -0.0871%. Take `Cn1c(/C=C2\C(=O)Nc3ccccc32)nc2ccccc2c1=O`: the activation was 1.31%. In the case of `CCOc1ccc(NC(=O)COc2cccc(C)c2C)cc1`, the activation is 5.81% (active). Under `CCCn1c(=O)c2c(nc3n(-c4ccc(C)cc4)c(C)c(C)n23)n(C)c1=O` stands 3.26%; under `CNC(=O)CSc1nc2c(c(=O)n(C)c(=O)n2C)n1Cc1ccc(F)cc1`, 0.114%; under `CCN(CC)c1nc(NCc2ccccc2)nc(NCc2ccc3c(c2)OCO3)n1`, 0.801%.

As to `COc1cc(CO)cc(Cl)c1OCc1ccccc1`, the activation is 0.149%.

Consider `CN(C)S(=O)(=O)Nc1ccc(N2CCC(NCc3cc4ccccc4[nH]3)CC2)cc1`, for which the activation is -0.741%. Under `COc1cccc(C(=O)COC(=O)c2c3c(nc4ccccc24)CCCC3)c1` stands 1.21%. In the case of `CCOc1cccc(NC(=O)Cn2nc(-c3ccc4c(c3)OCCO4)ccc2=O)c1` it was 8% (active); in that of `O=C(c1cccc(N2C(=O)c3ccccc3C2=O)c1)N1CCOCC1`, -0.354%. In the case of `Cc1ccc(OCC(=O)Nc2ccc(C)c(Cl)c2)cc1C` it was 1.59%. In the case of `Cc1cc2[nH]c(=O)c(=O)[nH]c2cc1S(=O)(=O)Nc1ccc(Br)cc1F`, the activation was 1.29%.

Turning to `Cc1ccc(C2=NC(c3cc(Br)ccc3F)NC(c3cc(Cl)ccc3O)C2)cc1` (centres undefined), the activation is 10.7% (active). In the case of `NC(=O)CN(c1ccccc1)S(=O)(=O)c1ccccc1[N+](=O)[O-]` it was 0.204%; in that of `CCN(CC)C(=O)C1c2ccccc2C(=O)N(CCOC)C1c1c[nH]c2ccccc12` (centres undefined), -0.555%. Under `Oc1ccc(-c2cnc3ccc(NC4CCOCC4)nn23)cc1` stands -0.504%. In the case of `COc1ccc(C(=O)NNC(=O)c2cccc(Cl)c2)cc1OC` it was 1.28%. For `CC/C=C\C/C=C\C/C=C\C/C=C\C/C=C\C[C@H]1O[C@H]1CCC(=O)OC`, the activation is 0.982%. Turning to `Cc1ccc(C(=O)COc2ccc(C#N)cc2)c(C)c1`, the activation was 0.546%. Regarding `C[C@@H](c1ccccc1)N1C(=O)[C@H]2[C@H]3[C@H](O)C=CC(=O)[C@@H]3CC[C@H]2C1=O`, the activation was -1.71%. For the compound `O=C(COc1ccc(Br)cc1CO)NCC(F)(F)F`, the activation is 8.84% (active).

In the case of `CC(C)c1ccc(NC(=O)/C=C/c2ccccc2Cl)cc1`, the activation was 1.13%.

As to `CCOc1ccc(-c2nn(-c3ccccc3)cc2C2C(C(=O)OCc3ccccc3)=C(C)NC(C)=C2C(=O)OCc2ccccc2)cc1`, the activation is 1.89%. Consider `COC(=O)[C@@H]1CC[C@H](C)[C@@H](c2ccc(C)cc2)N1C(=O)c1ccc(/C=N/O[C@H](C)c2cn([C@@H]3COC[C@H]3O)nn2)cc1`, for which the activation was 7.09% (active). Under `COc1ccc(C2CC(c3ccccc3)n3ncnc3N2)cc1` (centres undefined) stands -0.25%; under `O=C(CN1C(=O)CCC1=O)Nc1ccc(S(=O)(=O)N2CCOCC2)cc1`, 6.57% (active); under `CCCCOC(=O)C1=C(C)NC2=C(C(=O)CCC2)C1c1ccccc1[N+](=O)[O-]` (centres undefined), 1.59% and 0.946%. Consider `CCOc1c(Cl)cc(CNCc2ccccc2)cc1OC`, for which the activation was 5.18% (active). With `CSc1nnc2n(/N=C/c3ccc(F)cc3)cnn12`, the activation was -3.69%. With `CCc1cccc(CC)c1NC(=O)CCS(=O)(=O)c1ccc2c(c1)SCC(=O)N2`, the activation was -0.523%. Under `Cc1ccccc1NC(=O)CSc1nnc(NC(=O)CCc2ccccc2)s1` stands -0.763%.

As to `CC(C)CCSc1nc2c(c(=O)n1Cc1ccco1)C1(CCCCC1)Cc1ccccc1-2`, the activation is 16.5% (active).

Consider `COc1cc(C(C)=Nc2c(C)n(C)n(-c3ccccc3)c2=O)cc(O)c1OC`, for which the activation was 5.37% (active). Under `COP(=O)(OC)C(OC(=O)NC(=O)C(Cl)(Cl)Cl)c1ccccc1` (centres undefined) stands 0.583%; under `O=S(=O)(NCC(c1cccnc1)N1CCN(c2ccccc2)CC1)c1ccc(F)cc1` (centres undefined), -1.39%; under `COC(=O)C1(C)NC(c2ccc(C)cc2)C2C(=O)N(c3ccc(F)cc3)C(=O)C21` (centres undefined), -0.111%. Turning to `CSc1nc(N)nc2nc[nH]c12`, the activation was 16.2% (active). Regarding `COc1ccccc1/C=C(/C#N)c1nc2ccccc2[nH]1`, the activation is -0.79%.

For `CCCn1ncc(CN2CCCC(N3CCC(CO)CC3)C2)c1C` (centres undefined), the activation is 6.31% (active).

In the case of `Cc1cc(=O)[nH]c(SCC(=O)Nc2ccc(C(N)=O)cc2)n1`, the activation is -0.979%.

With `O=C(C1CC12CCN(Cc1c(F)cccc1F)CC2)N1CCN(Cc2ccccc2)CC1` (centres undefined), the activation is -0.828%. On to `COc1ccc(-c2coc3cc(OC4OC(COC5OC(C)C(O)C(O)C5O)C(O)C(O)C4O)cc(O)c3c2=O)cc1` (centres undefined), for which the activation was -0.0364%.

Regarding `COc1ccc(C(=O)Cc2cc3ccccc3oc2=O)c(OC)c1`, the activation is 8.65% (active). Consider `COc1ccc(-c2noc(N3CCCC(C(=O)NCCCN4CCC(C)CC4)C3)n2)cc1` (centres undefined), for which the activation was -1.28%. In the case of `CCc1nc(N2CCC(C(=O)O)CC2)c2oc3ccccc3c2n1` it was -2.33%. For `COc1ccc(NC(=O)CSc2nc(=O)n(CCCN(C)C)c3c2CCC3)cc1OC`, the activation was -0.304%. As for `O=[N+]([O-])c1ccc2ncnc(Nc3cccc(C(F)(F)F)c3)c2c1`, the activation was 5.31% (active).

For the compound `COc1ccc2c(c1)C=C(CN1CCN(CC3CCCCC3)C(CCO)C1)CO2` (centres undefined), the activation is 5.13% (active).

Take `Nc1cc(Cl)ccc1C(=O)OCC(=O)Nc1ccc(N2CCCCC2)cc1`: the activation is 2.3%. In the case of `O=C(Cn1c(=O)n(Cc2ccccc2)c(=O)c2ccccc21)c1ccccc1` it was 5.03% (active); in that of `Cc1ccc(CS(=O)(=O)CC2Nc3ccc(C(=O)NC4CCCC4)cc3NC2=O)cc1` (centres undefined), -0.216%. As for `COC(=O)c1ccc2c(=O)nc3c(-c4ccccc4)n[nH]n3c2c1`, the activation was -1.93%.

Regarding `O=C1N[C@@H](Cc2ccccc2)C(=O)N2CCN(C(=O)c3ccc(OC(F)(F)F)cc3)C[C@H]12`, the activation was -1.02%. Under `Cc1c(CN2CCCC(N3CCC(CO)CC3)C2)c(=O)n(-c2ccccc2)n1C` (centres undefined) stands -1.54%; under `COc1cccc(NC(=O)N2CCc3nc(-c4ccncc4)nc(N4CCCCC4)c3C2)c1`, -2.11%; under `CCc1cccc(C)c1NC(=O)/C=C/C(=O)O`, 0.671%.

Consider `CC(C)CC(=O)NC(=S)Nc1ccc(F)cc1F`, for which the activation was 2.41%. In the case of `Cc1ccc2nc(SCc3ccccc3)nc(=O)n2c1` it was 1.52%.

For `CCOc1ccc(NC(=O)CN2CCN(CC(N)=O)CC2)cc1`, the activation was 0.536%. Under `CN(C)c1ccc(NC(=O)c2ccc([N+](=O)[O-])cc2)c2ccccc12` stands 2.25%; under `O=C(c1ccc(Cl)cc1)N1N=C(c2ccccc2)CC1c1ccc(Cl)cc1` (centres undefined), 0.747%. For `O=C(NCCc1ccccc1)c1ccc2c(c1)NC(=O)C(CS(=O)(=O)Cc1cccc(F)c1)N2` (centres undefined), the activation is -0.907%. Take `O=C(NCCO)c1cnc(NC2CCN(Cc3ccccc3)CC2)s1`: the activation was 7.19% (active). Regarding `CNC(=O)Cn1ncc2c3ccccc3n(Cc3ccccc3)c2c1=O`, the activation was 0.452%. In the case of `COc1ccc(N/C=C(/C#N)c2nc(-c3ccc(F)cc3)cs2)c(OC)c1` it was 1.79%. Under `Cc1cc(=O)[nH]c(SCC(=O)Nc2ccccn2)n1` stands 0.382%; under `O=C(Cc1ccc([N+](=O)[O-])cc1)NCCC1=CCCCC1`, 0.571%. For `O=C(Nc1ccc2oc(-c3ccc(F)cc3)nc2c1)c1ccc([N+](=O)[O-])cc1`, the activation was 0.435%. As to `CCC(CC)C(=O)Nc1cccc(C(=O)Nc2ccccc2C(=O)NC(C)C)c1`, the activation is 0.373%. Consider `O=C(/C=N/Nc1ccc([N+](=O)[O-])cc1[N+](=O)[O-])c1ccco1`, for which the activation is 0.644%. As for `CN1CC(=O)N2CCN(C(=O)OCc3ccccc3)C[C@@H]2C1=O`, the activation was 5.14% (active). With `COc1cccc(N2CCN(c3ncnc4c3c(-c3ccccc3)cn4-c3ccccc3)CC2)c1`, the activation was 1.89%. Under `CC(C)Cn1cnc2c1c(=O)[nH]c(=O)n2CC(C)C` stands -1.78%. Under `CCOc1ccc(-n2c(C)nc3cc(C(=O)NCC(OCC)OCC)ccc32)cc1` stands -0.917%; under `COC(=O)c1ccccc1NC(=O)C1=CC(c2cccc(OC)c2)=NS(=O)(=O)N1C`, 2.65%. As for `CCOC(=O)c1cc2c(C)n(Cc3ccccc3)c(C)c2cc(C(=O)OCC)c1=O`, the activation is -0.0778%. Under `Cc1ccc(NC(=O)C2(C)CC3c4ccccc4C2c2ccccc23)cc1C` (centres undefined) stands -0.659%. Under `Cc1ccc(S(=O)(=O)N/N=C/c2c[nH]c3ccc(Br)cc23)cc1` stands 0.63%.

Turning to `C=CCn1c(SCC(=O)NCc2ccco2)nc2sc3c(c2c1=O)CCC(C)C3` (centres undefined), the activation was -1.7%.

On to `CCCSc1[nH]c(=O)c(C(=O)O)cc1C#N`, for which the activation is -0.367%. Under `CC(C)CNC(=O)c1ccccc1NC(=O)c1ccc([N+](=O)[O-])cc1` stands 1.87%.

For `COc1ccc(NC(=S)NC(=O)c2ccc([N+](=O)[O-])cc2)c(OC)c1`, the activation is 3.1%. In the case of `Cc1ccc(C2=CC(c3ccccc3F)n3nnnc3N2)cc1` (centres undefined) it was 0.122%. Under `CCN(CC)CCOC(=O)c1ccc(OC)cc1OCCN(CC)CC` stands 1.9%; under `CCOC(=O)c1sc2nc(SCc3ccc(Cl)cc3)n(Cc3cccc(Cl)c3)c(=O)c2c1C`, -0.446%. With `Nc1nc(NC(=O)/C=C/c2ccccc2)nn1-c1ccccc1`, the activation is 0.0795%. `CCc1ccc(S(=O)(=O)N2CCCC(C(=O)c3ccc(OC)c(OC)c3)C2)s1` (centres undefined): the activation is 0.139%.

Take `Cc1ccccc1-n1c(SCC#N)nc2c(sc(=S)n2-c2ccccc2C)c1=O`: the activation was -0.0279%. In the case of `O=C(NC(=S)Nc1ccc(-c2nc3ncccc3o2)cc1)c1ccc(I)cc1`, the activation is -0.544%. Regarding `Brc1cnc(NC2CCCCC2)nc1`, the activation was 7.99% (active). As to `CC(C)C(=O)NC(C)c1nnc2n1CCN(Cc1ccc3cccnc3c1)CC2` (centres undefined), the activation is 5.04% (active). In the case of `COc1cccc(N(CC(=O)NCCSc2ccccn2)S(C)(=O)=O)c1` it was 1.03%; in that of `Cc1ccc(Cn2c(=S)[nH]c3ccc(Cl)cc3c2=O)cc1`, 0.529%.
